Residue numbers refer to the chain shown, from its start.
What was measured:
Assay in all cases: PBM; 200 nM protein, PBS
Conditions in all cases: dsDNA, one strand shown
PRRX1 [1] = biological target: PRRX1 (Homo sapiens, UniProt P54821 80-166, F113S)
MSX2 [2] = biological target: MSX2 (Homo sapiens, UniProt P35548 130-214, R199I)
ALX3 [3] = biological target: ALX3 (Homo sapiens, UniProt O95076 139-225, N203Q)
NKX2-6 [4] = biological target: T1, NKX2-6 (Homo sapiens, UniProt A6NCS4 118-204)
T1 sequence: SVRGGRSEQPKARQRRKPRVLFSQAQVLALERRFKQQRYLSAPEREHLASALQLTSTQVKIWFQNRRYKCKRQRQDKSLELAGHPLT

MSX2 [5] = biological target: MSX2 (Homo sapiens, UniProt P35548 130-214)
ALX3 [6] = biological target: ALX3 (Homo sapiens, UniProt O95076 139-225)
ALX3 [7] = biological target: ALX3 (Homo sapiens, UniProt O95076 139-225, L168Q)
NKX2-6 [8] = biological target: T2, NKX2-6 (Homo sapiens, UniProt A6NCS4 118-204, F151L)
T2 sequence: T1 sequence with F34L

ALX3 [9] = biological target: ALX3 (Homo sapiens, UniProt O95076 139-225, L168V)
MSX2 [10] = biological target: MSX2 (Homo sapiens, UniProt P35548 130-214, F161Y)
ALX3 [11] = biological target: ALX3 (Homo sapiens, UniProt O95076 139-225, N203S)
PRRX1 [12] = biological target: PRRX1 (Homo sapiens, UniProt P54821 80-166)
HOXA2 = HOXA2 (Homo sapiens, UniProt O43364 129-215, R185T)
ALX1 [13] = biological target: ALX1 (Homo sapiens, UniProt Q15699 118-204, L144R)
SHOX = SHOX (Homo sapiens, UniProt O15266 103-189, R173C)
PAX4 [14] = biological target: T3, PAX4 (Homo sapiens, UniProt O43316 9-242, R227W)
T3 sequence: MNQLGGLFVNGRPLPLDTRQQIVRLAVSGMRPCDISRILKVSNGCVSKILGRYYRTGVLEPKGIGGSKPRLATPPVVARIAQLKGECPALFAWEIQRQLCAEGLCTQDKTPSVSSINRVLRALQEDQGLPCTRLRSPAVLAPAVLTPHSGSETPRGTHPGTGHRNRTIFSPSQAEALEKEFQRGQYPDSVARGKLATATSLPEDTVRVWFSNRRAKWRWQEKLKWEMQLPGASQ

NKX2-6 [15] = biological target: T4, NKX2-6 (Homo sapiens, UniProt A6NCS4 118-204, R150C)
T4 sequence: T1 sequence with R33C

HOXD13 [16] = biological target: HOXD13 (Homo sapiens, UniProt P35453 263-343, T313R)
HOXD13 [17] = biological target: HOXD13 (Homo sapiens, UniProt P35453 263-343)
HOXD13 [18] = biological target: HOXD13 (Homo sapiens, UniProt P35453 263-343, T313A)
ALX4 = ALX4 (Homo sapiens, UniProt Q9H161 200-286, Q225E)
ALX1 [19] = biological target: ALX1 (Homo sapiens, UniProt Q15699 118-204, L144V)
PAX4 [20] = biological target: T5, PAX4 (Homo sapiens, UniProt O43316 9-242, R200Q)
T5 sequence: T3 sequence with R192Q, W219R

HESX1 = HESX1 (Homo sapiens, UniProt Q9UBX0 95-180, R109Q)
ALX1 [21] = biological target: ALX1 (Homo sapiens, UniProt Q15699 118-204)
HOXB6 [22] = biological target: HOXB6 (Homo sapiens, UniProt P17509 132-218, K202E)
HOXB6 [23] = biological target: HOXB6 (Homo sapiens, UniProt P17509 132-218)
CRX = CRX (Homo sapiens, UniProt O43186 26-111, R41L)
Sequence of CRX (O43186 26-111 R41L): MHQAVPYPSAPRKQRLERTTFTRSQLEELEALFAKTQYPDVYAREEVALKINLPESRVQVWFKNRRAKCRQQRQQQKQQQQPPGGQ

Sequence of ALX3 (Homo sapiens, UniProt O95076 139-225, L168V) (O95076 139-225 L168V): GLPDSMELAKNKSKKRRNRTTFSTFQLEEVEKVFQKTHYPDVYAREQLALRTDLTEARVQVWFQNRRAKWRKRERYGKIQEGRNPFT
Sequence of SHOX (O15266 103-189 R173C): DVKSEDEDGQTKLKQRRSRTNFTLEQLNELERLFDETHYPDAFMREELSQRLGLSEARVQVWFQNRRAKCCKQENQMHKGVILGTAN
Sequence of PRRX1 (Homo sapiens, UniProt P54821 80-166) (P54821 80-166): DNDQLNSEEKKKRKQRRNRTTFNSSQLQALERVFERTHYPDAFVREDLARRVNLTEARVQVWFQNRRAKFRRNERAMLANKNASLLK
Sequence of MSX2 (Homo sapiens, UniProt P35548 130-214, R199I) (P35548 130-214 R199I): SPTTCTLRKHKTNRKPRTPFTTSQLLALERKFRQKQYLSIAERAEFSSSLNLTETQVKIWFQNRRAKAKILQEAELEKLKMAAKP
Sequence of PRRX1 (Homo sapiens, UniProt P54821 80-166, F113S) (P54821 80-166 F113S): as the sequence (P54821 80-166) above, with F34S counted along it
Sequence of ALX3 (Homo sapiens, UniProt O95076 139-225, L168Q) (O95076 139-225 L168Q): as the sequence (O95076 139-225 L168V) above, with V30Q counted along it
Sequence of ALX1 (Homo sapiens, UniProt Q15699 118-204, L144R) (Q15699 118-204 L144R): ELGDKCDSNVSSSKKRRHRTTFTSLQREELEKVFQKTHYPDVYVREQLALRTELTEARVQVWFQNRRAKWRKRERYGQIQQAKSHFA
Sequence of HOXA2 (O43364 129-215 R185T): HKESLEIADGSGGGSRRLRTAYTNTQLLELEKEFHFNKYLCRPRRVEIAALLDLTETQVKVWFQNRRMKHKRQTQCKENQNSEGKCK
Sequence of HOXD13 (Homo sapiens, UniProt P35453 263-343) (P35453 263-343): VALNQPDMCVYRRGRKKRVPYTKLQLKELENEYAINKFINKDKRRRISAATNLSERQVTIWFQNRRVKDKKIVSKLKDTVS
Sequence of ALX1 (Homo sapiens, UniProt Q15699 118-204) (Q15699 118-204): as the sequence (Q15699 118-204 L144R) above, with R27L counted along it
Sequence of ALX3 (Homo sapiens, UniProt O95076 139-225, N203Q) (O95076 139-225 N203Q): as the sequence (O95076 139-225 L168V) above, with V30L, N65Q counted along it
Sequence of HOXD13 (Homo sapiens, UniProt P35453 263-343, T313R) (P35453 263-343 T313R): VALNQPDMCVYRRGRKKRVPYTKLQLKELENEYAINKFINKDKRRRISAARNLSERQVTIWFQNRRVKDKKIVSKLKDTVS
Sequence of ALX3 (Homo sapiens, UniProt O95076 139-225, N203S) (O95076 139-225 N203S): as the sequence (O95076 139-225 L168V) above, with V30L, N65S counted along it
Sequence of MSX2 (Homo sapiens, UniProt P35548 130-214) (P35548 130-214): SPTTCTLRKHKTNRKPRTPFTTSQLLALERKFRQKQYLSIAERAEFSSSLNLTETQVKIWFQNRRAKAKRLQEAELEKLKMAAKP
Sequence of ALX4 (Q9H161 200-286 Q225E): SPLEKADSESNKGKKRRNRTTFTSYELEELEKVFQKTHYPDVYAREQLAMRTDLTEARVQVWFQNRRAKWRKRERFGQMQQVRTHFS
Sequence of ALX3 (Homo sapiens, UniProt O95076 139-225) (O95076 139-225): as the sequence (O95076 139-225 L168V) above, with V30L counted along it
Sequence of HOXB6 (Homo sapiens, UniProt P17509 132-218, K202E) (P17509 132-218 K202E): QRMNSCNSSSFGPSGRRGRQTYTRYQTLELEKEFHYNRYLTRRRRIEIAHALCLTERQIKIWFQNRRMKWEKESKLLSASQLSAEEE
Sequence of ALX1 (Homo sapiens, UniProt Q15699 118-204, L144V) (Q15699 118-204 L144V): as the sequence (Q15699 118-204 L144R) above, with R27V counted along it
Sequence of HOXB6 (Homo sapiens, UniProt P17509 132-218) (P17509 132-218): as the sequence (P17509 132-218 K202E) above, with E71K counted along it
Sequence of HESX1 (Q9UBX0 95-180 R109Q): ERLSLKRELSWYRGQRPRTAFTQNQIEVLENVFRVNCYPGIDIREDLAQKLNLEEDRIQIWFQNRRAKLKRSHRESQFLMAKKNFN
Sequence of MSX2 (Homo sapiens, UniProt P35548 130-214, F161Y) (P35548 130-214 F161Y): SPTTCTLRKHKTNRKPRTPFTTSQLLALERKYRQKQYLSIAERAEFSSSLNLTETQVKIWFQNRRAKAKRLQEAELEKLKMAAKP
Sequence of HOXD13 (Homo sapiens, UniProt P35453 263-343, T313A) (P35453 263-343 T313A): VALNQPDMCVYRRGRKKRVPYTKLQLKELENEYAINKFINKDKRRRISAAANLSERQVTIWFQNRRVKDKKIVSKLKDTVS

Sequence: ACGCCCCG
- binding signal (PRRX1 [1]): 9.23 upbm affinity estimate (log intensity, higher = more binding, comparable within an allelic series)
- binding signal (MSX2 [2]): 9.45 upbm affinity estimate (log intensity, higher = more binding, comparable within an allelic series)
- binding signal (ALX3 [3]): 7.74 upbm affinity estimate (log intensity, higher = more binding, comparable within an allelic series)
- binding signal (NKX2-6 [4]): 9.2 upbm affinity estimate (log intensity, higher = more binding, comparable within an allelic series)
- binding signal (MSX2 [5]): 9.36 upbm affinity estimate (log intensity, higher = more binding, comparable within an allelic series)
- binding signal (ALX3 [6]): 7.57 upbm affinity estimate (log intensity, higher = more binding, comparable within an allelic series)
- binding signal (ALX3 [7]): 7.68 upbm affinity estimate (log intensity, higher = more binding, comparable within an allelic series)
- binding signal (NKX2-6 [8]): 9.33 upbm affinity estimate (log intensity, higher = more binding, comparable within an allelic series)
- binding signal (ALX3 [9]): 7.67 upbm affinity estimate (log intensity, higher = more binding, comparable within an allelic series)
- binding signal (MSX2 [10]): 9.41 upbm affinity estimate (log intensity, higher = more binding, comparable within an allelic series)
- binding signal (ALX3 [11]): 7.73 upbm affinity estimate (log intensity, higher = more binding, comparable within an allelic series)
- binding signal (PRRX1 [12]): 9.08 upbm affinity estimate (log intensity, higher = more binding, comparable within an allelic series)

Sequence: ACTAATCA
- binding signal (PRRX1 [1]): 10.9 upbm affinity estimate (log intensity, higher = more binding, comparable within an allelic series)
- binding signal (HOXA2): 12.5 upbm affinity estimate (log intensity, higher = more binding, comparable within an allelic series)
- binding signal (MSX2 [2]): 11.2 upbm affinity estimate (log intensity, higher = more binding, comparable within an allelic series)
- binding signal (PRRX1 [12]): 13.2 upbm affinity estimate (log intensity, higher = more binding, comparable within an allelic series)

Sequence: TTAATCAA
- binding signal (PRRX1 [1]): 11.1 upbm affinity estimate (log intensity, higher = more binding, comparable within an allelic series)
- binding signal (ALX1 [13]): 11.2 upbm affinity estimate (log intensity, higher = more binding, comparable within an allelic series)
- binding signal (PRRX1 [12]): 13.3 upbm affinity estimate (log intensity, higher = more binding, comparable within an allelic series)

Sequence: AATTATAG
- binding signal (PRRX1 [1]): 11.2 upbm affinity estimate (log intensity, higher = more binding, comparable within an allelic series)
- binding signal (MSX2 [2]): 12.2 upbm affinity estimate (log intensity, higher = more binding, comparable within an allelic series)
- binding signal (SHOX): 9.23 upbm affinity estimate (log intensity, higher = more binding, comparable within an allelic series)
- binding signal (ALX3 [9]): 9.73 upbm affinity estimate (log intensity, higher = more binding, comparable within an allelic series)
- binding signal (PAX4 [14]): 10.9 upbm affinity estimate (log intensity, higher = more binding, comparable within an allelic series)

Sequence: AGACGAGC
- binding signal (PRRX1 [1]): 9.44 upbm affinity estimate (log intensity, higher = more binding, comparable within an allelic series)
- binding signal (NKX2-6 [4]): 9.38 upbm affinity estimate (log intensity, higher = more binding, comparable within an allelic series)
- binding signal (NKX2-6 [8]): 9.3 upbm affinity estimate (log intensity, higher = more binding, comparable within an allelic series)
- binding signal (PRRX1 [12]): 9.6 upbm affinity estimate (log intensity, higher = more binding, comparable within an allelic series)

Sequence: AATTATGC
- binding signal (PRRX1 [1]): 11.1 upbm affinity estimate (log intensity, higher = more binding, comparable within an allelic series)
- binding signal (SHOX): 9.27 upbm affinity estimate (log intensity, higher = more binding, comparable within an allelic series)

Sequence: CACGTGGC
- binding signal (PRRX1 [1]): 9.17 upbm affinity estimate (log intensity, higher = more binding, comparable within an allelic series)
- binding signal (NKX2-6 [15]): 9.61 upbm affinity estimate (log intensity, higher = more binding, comparable within an allelic series)
- binding signal (PRRX1 [12]): 9.4 upbm affinity estimate (log intensity, higher = more binding, comparable within an allelic series)

Sequence: GGCCTACC
- binding signal (PRRX1 [1]): 9.31 upbm affinity estimate (log intensity, higher = more binding, comparable within an allelic series)
- binding signal (HOXD13 [16]): 9.55 upbm affinity estimate (log intensity, higher = more binding, comparable within an allelic series)
- binding signal (HOXD13 [17]): 9.49 upbm affinity estimate (log intensity, higher = more binding, comparable within an allelic series)
- binding signal (HOXD13 [18]): 9.59 upbm affinity estimate (log intensity, higher = more binding, comparable within an allelic series)
- binding signal (PRRX1 [12]): 9.37 upbm affinity estimate (log intensity, higher = more binding, comparable within an allelic series)

Sequence: AATTAAAC
- binding signal (PRRX1 [1]): 11.1 upbm affinity estimate (log intensity, higher = more binding, comparable within an allelic series)
- binding signal (ALX4): 12.8 upbm affinity estimate (log intensity, higher = more binding, comparable within an allelic series)
- binding signal (ALX1 [19]): 11.3 upbm affinity estimate (log intensity, higher = more binding, comparable within an allelic series)
- binding signal (PAX4 [20]): 11.8 upbm affinity estimate (log intensity, higher = more binding, comparable within an allelic series)
- binding signal (SHOX): 9.29 upbm affinity estimate (log intensity, higher = more binding, comparable within an allelic series)
- binding signal (ALX1 [13]): 11 upbm affinity estimate (log intensity, higher = more binding, comparable within an allelic series)
- binding signal (HESX1): 8.69 upbm affinity estimate (log intensity, higher = more binding, comparable within an allelic series)
- binding signal (ALX3 [7]): 10.2 upbm affinity estimate (log intensity, higher = more binding, comparable within an allelic series)
- binding signal (ALX3 [9]): 9.91 upbm affinity estimate (log intensity, higher = more binding, comparable within an allelic series)
- binding signal (ALX1 [21]): 12 upbm affinity estimate (log intensity, higher = more binding, comparable within an allelic series)

Sequence: GTCCCCAC
- binding signal (PRRX1 [1]): 9.29 upbm affinity estimate (log intensity, higher = more binding, comparable within an allelic series)
- binding signal (HOXB6 [22]): 9.01 upbm affinity estimate (log intensity, higher = more binding, comparable within an allelic series)
- binding signal (PRRX1 [12]): 9.35 upbm affinity estimate (log intensity, higher = more binding, comparable within an allelic series)
- binding signal (HOXB6 [23]): 9.13 upbm affinity estimate (log intensity, higher = more binding, comparable within an allelic series)

Sequence: CTATAATC
- binding signal (PRRX1 [1]): 10.5 upbm affinity estimate (log intensity, higher = more binding, comparable within an allelic series)
- binding signal (CRX): 12.5 upbm affinity estimate (log intensity, higher = more binding, comparable within an allelic series)
- binding signal (PRRX1 [12]): 12.5 upbm affinity estimate (log intensity, higher = more binding, comparable within an allelic series)

Sequence: GTCCCCCA
- binding signal (PRRX1 [1]): 9.39 upbm affinity estimate (log intensity, higher = more binding, comparable within an allelic series)
- binding signal (NKX2-6 [15]): 9.42 upbm affinity estimate (log intensity, higher = more binding, comparable within an allelic series)
- binding signal (PRRX1 [12]): 9.22 upbm affinity estimate (log intensity, higher = more binding, comparable within an allelic series)

Source: paper PMC11006913
